The results in this text go back to PubChem BioAssay.

For assay [1], the system named is PRMT1 (protein arginine N-methyltransferase 1). Description: PRMT1 binders on small-molecule microarrays, primary screen, biochemical, small-molecule microarray, 635 nm fluorescence (AID 1088).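 Also: binding of Prmt1 protein to compounds spotted on small-molecule microarray slides.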 The conditions noted are these: small-molecule microarray binding, higher = more signal.
Assay [2] in a line: yeast growth modulation, basal conditions, primary screen, YJM789 clinical isolate, OD600, 24 h (AID 1089).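 Also: growth of clinical yeast isolate S. cerevisiae YJM 789 seeded 1000 cells per well; test concentration not given here.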 The conditions noted are these: S. cerevisiae YJM789 growth, higher = more signal, called active from +8 up or from −8 down.
The nature of assay [3]: fission yeast growth modulation, primary screen, strain 972, OD600, 24 h, no modulator (AID 1090).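 Also: basal condition with compound alone and no growth modifier present; test concentration not given here.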 The conditions noted are these: S. pombe 972 growth, higher = more signal, called active from +8 up or from −8 down.
Assay [4] can be described thus: S. cerevisiae growth modulation with rapamycin, primary screen, strain BY4716, OD600, 96 h (AID 1091). Also: test concentration not given here. The settings on record: higher = more signal, called active from +8 up or from −8 down.
Assay [5] concerns the target Torsin-1A-interacting protein 2 (Homo sapiens) (UniProt Q8NFQ8). The experiment in a line: LULL1 binders on small-molecule microarray, primary screen, cell lysate, human LULL1 lysate, 635/667 nm fluorescence (AID 1092).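 Also: probe is lysate of COS7 cells overexpressing human LULL1; score merges per-feature 667 nm fluorescence with signal-to-noise.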 The conditions noted are these: hLULL1 lysate binding, 635 nm fluorescence, higher = more signal.
The nature of assay [6]: E. coli growth modulation, two-sided OD650, primary screen, E. coli filamentation project, strain DRC41, 24 h (AID 1093).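 Also: MC1000 strain lacking acrAB efflux and sulA so SOS filamentation is blocked; test concentration not given here.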 The settings on record: OD650, 24 h, higher = more signal, called active from +8 up or from −8 down.
A short description of assay [7]: small-molecule microarray binders of probe aLefty2, primary screen, biochemical, biotinylated probe, 635/667 nm fluorescence (AID 1094).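 Also: score merges spot fluorescence near 667 nm with spot signal-to-noise ratio.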 The settings on record: higher = more signal.
In assay [8] the test system is Noggin (protein binding on small-molecule microarray). The experiment in a line: Noggin binders on small-molecule microarray, primary screen, biochemical, 635/667 nm fluorescence (AID 1095).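 Also: score merges 667 nm feature fluorescence with signal to noise over triplicate slides.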 The conditions noted are these: 635 nm fluorescence, higher = more signal.
Assay [9] deals with Neurogenic locus notch homolog protein 3 (Homo sapiens) (UniProt Q9UM47). Description: NOTCH3 binders on small-molecule microarray, primary screen, biochemical, 635/667 nm fluorescence (AID 1096). The conditions noted are these: NOTCH3 binding, 635 nm fluorescence, higher = more signal.
A short description of assay [10]: small-molecule microarray binders of probe aEGFR, primary screen, biochemical, biotinylated probe, 635/667 nm fluorescence (AID 1097).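 Also: probe is a biotinylated anti-EGFR antibody binding compounds printed on slides; score combines fluorescence near 667 nm and signal to noise of each spot.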 The conditions noted are these: higher = more signal.

The source made the active and inactive calls.

Neurogenic locus notch homolog protein 3 (Homo sapiens), sequence (Q9UM47 whole entry, looked up): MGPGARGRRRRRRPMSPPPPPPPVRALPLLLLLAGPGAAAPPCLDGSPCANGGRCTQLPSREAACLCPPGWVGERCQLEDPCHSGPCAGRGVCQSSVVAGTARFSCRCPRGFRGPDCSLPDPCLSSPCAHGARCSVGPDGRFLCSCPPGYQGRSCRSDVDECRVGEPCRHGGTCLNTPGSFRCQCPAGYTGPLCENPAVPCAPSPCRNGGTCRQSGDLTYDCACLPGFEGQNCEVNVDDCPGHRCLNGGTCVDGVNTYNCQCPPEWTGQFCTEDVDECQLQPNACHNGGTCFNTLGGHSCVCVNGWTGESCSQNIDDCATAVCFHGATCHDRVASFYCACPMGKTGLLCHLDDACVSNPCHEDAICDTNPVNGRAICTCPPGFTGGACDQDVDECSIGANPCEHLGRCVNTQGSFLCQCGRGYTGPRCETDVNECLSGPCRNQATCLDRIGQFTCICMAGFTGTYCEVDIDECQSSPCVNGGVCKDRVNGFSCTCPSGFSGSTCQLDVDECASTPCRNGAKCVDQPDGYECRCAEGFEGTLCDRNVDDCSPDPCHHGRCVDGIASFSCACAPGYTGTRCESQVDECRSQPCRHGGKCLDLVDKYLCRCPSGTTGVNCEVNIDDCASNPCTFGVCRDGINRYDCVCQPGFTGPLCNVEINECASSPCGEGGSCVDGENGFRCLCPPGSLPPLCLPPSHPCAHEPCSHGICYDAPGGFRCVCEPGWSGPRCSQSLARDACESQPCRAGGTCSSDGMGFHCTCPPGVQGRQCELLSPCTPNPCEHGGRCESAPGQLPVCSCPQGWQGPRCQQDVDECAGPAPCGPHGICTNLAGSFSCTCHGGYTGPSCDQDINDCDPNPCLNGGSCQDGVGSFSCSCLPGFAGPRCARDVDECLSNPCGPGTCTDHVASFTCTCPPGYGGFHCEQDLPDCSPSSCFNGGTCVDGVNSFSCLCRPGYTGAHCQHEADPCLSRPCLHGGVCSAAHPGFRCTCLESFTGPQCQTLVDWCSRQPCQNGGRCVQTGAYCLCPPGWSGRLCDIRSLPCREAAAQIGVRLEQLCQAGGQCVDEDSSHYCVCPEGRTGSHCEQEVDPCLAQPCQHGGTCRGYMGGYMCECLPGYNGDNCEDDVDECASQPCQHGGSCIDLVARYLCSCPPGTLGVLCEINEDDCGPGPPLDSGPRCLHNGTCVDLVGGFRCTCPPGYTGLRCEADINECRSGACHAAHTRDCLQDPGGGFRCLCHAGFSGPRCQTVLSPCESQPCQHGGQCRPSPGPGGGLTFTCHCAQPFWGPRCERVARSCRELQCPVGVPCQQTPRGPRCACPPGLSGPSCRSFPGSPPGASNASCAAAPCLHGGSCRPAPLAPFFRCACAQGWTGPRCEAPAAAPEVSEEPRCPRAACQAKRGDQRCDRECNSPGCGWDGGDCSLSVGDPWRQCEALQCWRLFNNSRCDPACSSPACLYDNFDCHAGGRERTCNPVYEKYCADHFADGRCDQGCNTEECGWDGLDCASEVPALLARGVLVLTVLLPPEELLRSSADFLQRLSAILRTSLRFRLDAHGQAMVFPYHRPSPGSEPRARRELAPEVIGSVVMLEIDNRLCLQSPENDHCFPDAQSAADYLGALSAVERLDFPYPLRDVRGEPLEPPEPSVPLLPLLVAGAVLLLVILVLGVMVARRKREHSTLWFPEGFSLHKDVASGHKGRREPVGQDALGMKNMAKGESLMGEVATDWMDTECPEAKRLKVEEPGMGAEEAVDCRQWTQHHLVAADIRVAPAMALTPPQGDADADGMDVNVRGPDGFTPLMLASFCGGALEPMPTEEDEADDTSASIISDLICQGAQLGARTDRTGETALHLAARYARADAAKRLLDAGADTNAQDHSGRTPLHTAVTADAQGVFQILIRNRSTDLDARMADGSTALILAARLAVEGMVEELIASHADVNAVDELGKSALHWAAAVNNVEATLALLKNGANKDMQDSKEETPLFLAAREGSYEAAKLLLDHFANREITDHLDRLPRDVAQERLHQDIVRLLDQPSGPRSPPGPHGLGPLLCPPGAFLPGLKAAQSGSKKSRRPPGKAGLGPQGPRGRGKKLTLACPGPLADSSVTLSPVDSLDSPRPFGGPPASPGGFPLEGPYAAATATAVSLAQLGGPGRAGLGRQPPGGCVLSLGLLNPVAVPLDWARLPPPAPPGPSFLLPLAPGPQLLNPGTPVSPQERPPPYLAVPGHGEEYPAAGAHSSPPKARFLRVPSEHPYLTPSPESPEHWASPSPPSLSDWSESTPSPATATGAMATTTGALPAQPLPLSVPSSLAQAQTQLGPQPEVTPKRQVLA
Torsin-1A-interacting protein 2 (Homo sapiens), sequence (Q8NFQ8 whole entry, looked up): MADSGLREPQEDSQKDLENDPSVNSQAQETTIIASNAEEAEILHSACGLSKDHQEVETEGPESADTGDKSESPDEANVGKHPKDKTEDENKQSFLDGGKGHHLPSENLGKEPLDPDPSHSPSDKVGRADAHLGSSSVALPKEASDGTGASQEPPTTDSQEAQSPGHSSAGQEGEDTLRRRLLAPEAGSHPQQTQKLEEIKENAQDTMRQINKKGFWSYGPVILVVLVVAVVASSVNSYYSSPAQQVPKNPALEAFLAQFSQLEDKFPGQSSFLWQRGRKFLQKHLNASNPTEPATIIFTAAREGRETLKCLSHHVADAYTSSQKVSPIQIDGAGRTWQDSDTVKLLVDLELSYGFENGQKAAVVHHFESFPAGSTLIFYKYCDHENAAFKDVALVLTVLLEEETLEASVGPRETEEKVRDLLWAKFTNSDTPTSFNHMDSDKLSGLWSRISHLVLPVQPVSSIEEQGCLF

As to `COCCCNC(=O)[C@@]1(Cc2ccccc2I)c2ccccc2C(=O)N(C2CCCCC2)[C@H]1c1ccc(CO)cc1`, the composite z-score in [1] is 1.51; in [5], 2.97; in assay [7] it was -0.106; in assay [8], 0.556; in [9], 0.337; in assay [10], -0.0512. Also, the z-score in assay [2] was -1.83 (inactive); in [3], -0.856 (inactive); in assay [4], -1.11 (inactive); in [6], 0.0355 (inactive).
On to `C[C@]12C(=O)N(CCO)[C@@H]3C(=O)N(c4ccc(Cl)cc4)CC=CC31O[C@@H]1/C=C\CCCOC(=O)C12` (stereo not given in full), for which the composite z-score is -0.0919 in assay [1]; -0.236 in assay [5]; 0.034 in assay [7]; -0.464 in assay [8]; 0.0111 in assay [9]; -0.216 in assay [10]. For the same compound, the z-score is -0.174 (inactive) in assay [2], -0.13 (inactive) in assay [3], 0.169 (inactive) in assay [4] and 0.125 (inactive) in [6].
Turning to `C[C@]1(C(=O)O)c2ccccc2C(=O)N(Cc2cc(C(F)(F)F)cc(C(F)(F)F)c2)[C@H]1c1ccc(CO)cc1`, the composite z-score is 1.43 in assay [1]; 0.834 in assay [5]; -0.141 in assay [7]; 0.414 in assay [8]; 0.483 in assay [9]; -0.186 in [10]. The z-score is 0.652 (inactive) in [2], 0.559 (inactive) in [3], -0.754 (inactive) in assay [4] and 0.305 (inactive) in [6].
As to `COc1ccc(CCNC(=O)[C@@]2(c3ccc([N+](=O)[O-])cc3)CC(=O)N(C3CCCCC3)[C@@H]2c2ccc(CO)cc2I)cc1`, the composite z-score in assay [1] is 1.39; in [5], 2.34; in [7], -0.0544; in [8], 0.153; in [9], 0.594; in assay [10], 0.227. Also, the z-score in assay [2] was 0.717 (inactive); in assay [3], 0.0908 (inactive); in [4], 5.88 (inactive); in assay [6], 0.793 (inactive).
Consider `COCCCNC(=O)[C@@]1(Cc2ccccc2I)c2ccccc2C(=O)N(Cc2ccccc2OC)[C@H]1c1ccc(CO)cc1`, for which the composite z-score in assay [1] was 1.56; in [5] it was 2.77; in assay [7], -0.142; in assay [8], -1.22; in assay [9] it was -0.625; in [10], -0.331. Also, the z-score in [2] was 0.634 (inactive); in assay [3] it was 0.248 (inactive); in assay [4], 1.07 (inactive); in assay [6], 0.62 (inactive).
As for `O=C1O[C@@H](c2ccccc2)[C@@H](c2ccccc2)N2[C@@H](c3ccccc3OCCO)[C@]3(C(=O)Nc4ccc(C#CC5(O)CCCCCC5)cc43)[C@@H](C(=O)N3CCCCCCC3)[C@H]12`, the composite z-score in assay [1] amounted to 1.53; in [5] it was 5.07; in [7], 1.95; in [8], 2.46; in assay [9], 1; in [10] it was 1.52. Further, the z-score in [2] was 0.834 (inactive); in assay [3], -0.51 (inactive); in assay [4] it was 2.57 (inactive); in assay [6], 1.23 (inactive).
With `COC(=O)C(CC#Cc1ccc2c(c1)[C@]1(C(=O)N2)[C@H](C(N)=O)[C@H]2C(=O)O[C@H](c3ccccc3)[C@H](c3ccccc3)N2[C@@H]1c1ccccc1OCCO)C(=O)OC`, the composite z-score in assay [1] is 1.56; in [5], 3.13; in [7], -0.075; in assay [8], 0.877; in [9], 0.576; in assay [10], 0.0167. Also, the z-score in assay [2] is 2.79 (inactive); in assay [3], 0.943 (inactive); in [4], 5.37 (inactive); in assay [6], 1.12 (inactive).
With `C=C(COC)C(=O)CC[C@H](OC(C)=O)c1ccccc1OCCO`, the composite z-score was 1.39 in [1]; -0.323 in assay [5]; -0.166 in assay [7]; 0.985 in assay [8]; 0.367 in [9]; -0.262 in [10]. The z-score was 0.556 (inactive) in [2], -2.58 (inactive) in [3], -0.401 (inactive) in assay [4] and 1.32 (inactive) in [6].
As to `CN1C(=O)C2C=CC(C(O)c3ccc(I)cc3)N(N(c3ccccc3)c3ccccc3)C2C1=O` (stereo not given), the composite z-score in [1] is 0.364; in [5] it was 0.155; in [7] it was 0.17; in assay [8], -0.569; in [9], -0.239; in assay [10], -0.0903. In addition, the z-score in assay [2] is 0.413 (inactive); in [3] it was 1.38 (inactive); in [4] it was 1.45 (inactive); in assay [6], -1.07 (inactive).
On to `C=CCNC(=O)[C@H]1[C@@H]2C(=O)O[C@@H](c3ccccc3)[C@@H](c3ccccc3)N2[C@@H](c2ccc(O)cc2)[C@]12C(=O)Nc1ccccc12`, for which the composite z-score in assay [1] was 1.05; in assay [5], 2.75; in [7] it was -0.193; in [8] it was -0.0122; in assay [9], -0.537; in assay [10] it was -0.177. For the same compound, the z-score in [2] is 1.14 (inactive); in assay [3], 0.118 (inactive); in assay [4], 1.37 (inactive); in assay [6], 1.68 (inactive).
For the compound `COc1ccc([Si](C)(C)[C@H]2[C@H](CC(=O)N3CCC[C@H]3CO)O[C@@]3(C(=O)N(Cc4cccc(N5CCCCC5=O)c4)c4ccccc43)[C@@H]2C)cc1`, the composite z-score was 1.52 in [1]; 1.98 in [5]; -0.174 in assay [7]; 1.23 in [8]; 1.09 in assay [9]; -0.139 in [10]. In addition, the z-score in assay [2] was -0.439 (inactive); in [3] it was 0.294 (inactive); in assay [4], -1.23 (inactive); in assay [6], 0.561 (inactive).
For the compound `O=C(NCC(F)(F)F)[C@@H]1c2ccccc2C(=O)N(Cc2cc(C(F)(F)F)cc(C(F)(F)F)c2)[C@H]1c1ccc(CO)cc1`, the composite z-score was 0.648 in assay [1]; 1.04 in assay [5]; -0.217 in [7]; 0.148 in assay [8]; -0.122 in assay [9]; -0.219 in assay [10]. For the same compound, the z-score in [2] was 0.338 (inactive); in assay [3], 0.459 (inactive); in assay [4] it was -0.359 (inactive); in assay [6], 0.955 (inactive).
As to `O=C1O[C@@H](c2ccccc2)[C@@H](c2ccccc2)N2[C@@H](c3ccc(OCCO)cc3)[C@]3(C(=O)Nc4ccc(C#CC5=CCCCC5)cc43)[C@@H](C(=O)Nc3nc4ccccc4s3)[C@H]12`, the composite z-score is 1.56 in [1]; 1.86 in [5]; -0.673 in [7]; 1.11 in assay [8]; 1.02 in assay [9]; -0.0613 in assay [10]. Besides, the z-score in assay [2] is 2.22 (inactive); in [3], 1.59 (inactive); in [4], 1.57 (inactive); in [6], -0.124 (inactive).
With `[N-]=[N+]=NCc1ccccc1[C@H]1OC(c2ccc(OCCCO)cc2)=N[C@@]1(CCS(=O)(=O)c1ccccc1)C(=O)NCCN1CCOCC1`, the composite z-score in assay [1] is 1.56; in [5], 3.5; in assay [7], 0.181; in [8], 0.0038; in assay [9] it was 1.06; in assay [10], 0.214. The z-score was 0.917 (inactive) in [2], 0.306 (inactive) in [3], 1.27 (inactive) in assay [4] and -0.0501 (inactive) in assay [6].
